Luciferase inh: Firefly luciferase inhibition profiling of diverse chemical library using quantitative high-throughput screening. Luciferin 4-monooxygenase (Photinus pyralis), P08659. purified P. pyralis luciferase, luminescence, biochemical. Potency, µM (doses to about 115 µM), usual class: inhibitors. 76,000 compounds, 2.5% hits. AID 1347043, 2019; further: nearly all actives have a fitted effect of over 65% in size
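Inhibitors were tested against purified firefly luciferase in a biochemical, low-substrate format (both substrates at 10uM) and luminescence measured with a CCD imager.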
NPR1 antag: Natriuretic polypeptide receptor (hNpr1) antagonism - Primary qHTS; HEK293 hNpr1 GloSensor cGMP, ANP-stimulated luminescence; Potency, µM (titrated, usually from 46.3 µM), actives largely listed as inhibitors; 76,000 compounds, 1.6% hits; AID 1347048, 2019; calls by dose curve; further: nearly all actives have a fitted effect of over 60% in size
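HEK293 cells stably expressing human Npr1 and cGMP GloSensor pGS-40F, loaded 2 h with 2% GloSensor reagent, given compound 30 min at room temperature. Luminescence read before and 20 min after 0.1 nM hNppA.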
NIH3T3 tox: Cytotoxic Profiling in NIH 3T3 Cell Line of Diverse Libraries Using Quantitative High-Throughput Screening; NIH 3T3 viability, CellTiter-Glo ATP luminescence, 48-72 h; Potency, µM (top dose mostly 96.7 µM), most hits filed as inhibitors; 94,000 compounds, 4.3% hits; AID 1345082, 2018; further: nearly all actives have a fitted effect of over 55% in size
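Cytotoxicity was measured by CellTiter-Glo ATP luminescence after 48 or 72 h compound exposure at 37 °C. Mouse NIH 3T3 fibroblasts were seeded at 400 cells/well and dosed by 23 nL pin transfer.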
HEK cytotox: Cytotoxic Profiling in HEK 293 Cell Line of Diverse Libraries Using Quantitative High-Throughput Screening | HEK 293 viability, ATP luminescence (CellTiter-Glo), 48-72 h | Potency, µM (top dose mostly 115 µM), most hits filed as inhibitors | 94,000 compounds, 6.6% hits | AID 1345083, 2018; further: nearly all actives have a fitted effect of over 60% in size
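HEK 293 cells seeded at 250 cells/well were exposed to compound for 48 or 72 hr at 37 degree Celsius. Viability taken as ATP content by CellTiter-Glo luminescence.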
GPT2 inh: Primary qHTS assay for inhibitors of Glutamate pyruvate transaminase 2 (GPT2). Alanine aminotransferase 2 (Homo sapiens), Q8TD30. Recombinant GPT2, coupled pyruvate oxidase/HRP Amplex Red fluorescence. Potency, µM (titrated, usually from 57.7 µM), actives largely listed as inhibitors. 100,000 compounds, 0.25% hits. AID 1671188, 2021; further: nearly all actives have a fitted effect of over 60% in size
Target sequence (Q8TD30 whole entry, looked up): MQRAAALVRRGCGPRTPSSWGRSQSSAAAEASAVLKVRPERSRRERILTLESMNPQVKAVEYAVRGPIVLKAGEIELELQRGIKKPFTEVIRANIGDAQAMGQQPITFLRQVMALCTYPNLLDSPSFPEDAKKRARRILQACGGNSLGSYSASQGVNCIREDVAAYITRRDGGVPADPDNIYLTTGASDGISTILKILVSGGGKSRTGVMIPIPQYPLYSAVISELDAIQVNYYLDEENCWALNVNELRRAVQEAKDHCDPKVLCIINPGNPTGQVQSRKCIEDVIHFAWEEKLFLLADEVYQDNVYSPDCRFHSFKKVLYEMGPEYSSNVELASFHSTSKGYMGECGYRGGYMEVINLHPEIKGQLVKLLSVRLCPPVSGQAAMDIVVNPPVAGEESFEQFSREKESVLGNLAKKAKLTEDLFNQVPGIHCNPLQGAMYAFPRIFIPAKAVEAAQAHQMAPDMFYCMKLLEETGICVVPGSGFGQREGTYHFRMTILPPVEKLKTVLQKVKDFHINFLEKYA
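Inhibition is scored from Amplex Red fluorescence generated when pyruvate oxidase and HRP act on pyruvate released by GPT2. Reactions contain 10ng/uL enzyme, 250uM a-KG and 2mM L-alanine and run 30 min at room temperature.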
Each line names hits and unclear results; the compound was inactive in the other large screens. Compounds with a hit are over-represented: about 10% of the library has one in this group of screens. Unless noted, the call rests on the fitted dose curve; in most records, active means well fitted curve in the direction sought with a large enough effect; inconclusive means small, poorly fitted or top-dose-only effect, or another doubt; inactive means no such curve, though single readings can be large; an effect the other way counts as inactive or inconclusive.

C=CCN(C)C(=O)[C@H]1CN2CCC1C[C@@H]2Cn1cc(-c2ccc(C(C)(C)C)cc2)nn1 (some centres undefined)	Luciferase inh inconclusive, NIH3T3 tox inconclusive, HEK cytotox 100µM
O=C(NC1CCCCC1)OC[C@H]1C[C@@H]2CCN1C[C@@H]2c1cc(C2CCCC2)nc(-c2ccncc2)n1	NPR1 antag inconclusive, NIH3T3 tox inconclusive, HEK cytotox inconclusive
CCC(CC)c1cc([C@H]2CN3CC[C@H]2C[C@@H]3CNC(=O)CSCC(=O)O)nc(-c2ccncc2)n1	NIH3T3 tox inconclusive, HEK cytotox inconclusive
CCC(CC)c1cc([C@H]2CN3CC[C@H]2C[C@@H]3COC(=O)Nc2ccc(C(C)(C)C)cc2)nc(-c2ccncc2)n1	Luciferase inh inconclusive, NIH3T3 tox 5µM, HEK cytotox 7.1µM
Cn1nc(C2CCCCC2)cc1[C@H]1CN2CC[C@H]1C[C@@H]2CN	NIH3T3 tox inconclusive, HEK cytotox 100µM
COC[C@H]1CCCN1C[C@H]1CN2CC[C@H]1C[C@@H]2CNC(=O)c1ccc(C(F)(F)F)cc1	NIH3T3 tox inconclusive, HEK cytotox inconclusive
CCC(CC)c1cc([C@H]2CN3CC[C@H]2C[C@@H]3CNC(C)=O)nc(-c2ccncc2)n1	NPR1 antag inconclusive, NIH3T3 tox 45µM, HEK cytotox 100µM
Cc1sc2c(c1C)C(c1ccc(Cl)cc1)=N[C@@H](CC(=O)Nc1ccc(O)cc1)c1nnc(C)n1-2	none (no result: Luciferase inh, NPR1 antag, NIH3T3 tox, HEK cytotox)
COc1cc2c(cc1Oc1ccccc1)NC(=O)C21CCN(C(=O)c2cccnc2)CC1	NIH3T3 tox inconclusive, HEK cytotox 56µM
CCc1cnc(N2CCC3(CC2)C(=O)Nc2cc(Oc4ccccc4)c(OC)cc23)nc1	NIH3T3 tox 40µM, HEK cytotox 45µM
O=C(Nc1ccccc1)OC[C@H]1C[C@@H]2CCN1C[C@@H]2c1cc(C2CCCC2)nc(-c2ccncc2)n1	Luciferase inh inconclusive, NPR1 antag inconclusive, NIH3T3 tox 7.9µM, HEK cytotox 4µM
COc1ccc(-c2cnc3[nH]cc(CC(=O)N4CCN(C)CC4)c3c2)cc1OC	NIH3T3 tox inconclusive
CN(N=O)c1ccc(O)c(O)c1	GPT2 inh 3.2µM (no result: Luciferase inh, NPR1 antag, NIH3T3 tox, HEK cytotox)
COc1cc2c(cc1Oc1ccccc1)NC(=O)C21CCN(C(=O)c2scnc2C)CC1	NIH3T3 tox inconclusive, HEK cytotox 45µM, GPT2 inh inconclusive
O=C(N1CCCC1)N1C2CCC1CN(Cc1cccnc1)C2	GPT2 inh inconclusive (no result: Luciferase inh, NPR1 antag)
N#Cc1cccc(NC(=O)NC[C@H]2C[C@@H]3CCN2C[C@@H]3CN2CCCCC2)c1	none
COc1ccc(-c2cn(C[C@H]3C[C@@H]4CCN3C[C@@H]4C(=O)NC3CC3)nn2)cc1	none
COc1cc2c(cc1Oc1cccc(N(C)C)c1)NC(=O)C21CCN(CC2CC2)CC1	NPR1 antag inconclusive, NIH3T3 tox 79µM, HEK cytotox inconclusive
Cc1nc(-c2cccs2)cc([C@H]2CN3CC[C@H]2C[C@@H]3CNS(C)(=O)=O)n1	NIH3T3 tox inconclusive, HEK cytotox inconclusive
COc1cc2c(cc1OCc1ccccc1)N([S+](=O)([O-])c1ccc3c(c1)CCO3)CC21CCN(C)CC1	NIH3T3 tox inconclusive, HEK cytotox inconclusive
C#C[C@H]1CN2CC[C@H]1C[C@@H]2CNCc1cccc(C#N)c1	HEK cytotox inconclusive
CCOC(=O)[C@H]1CN(C(=O)c2ccc3c(c2)OCO3)[C@]2(C)C(=O)N(CC3CC3)c3ccccc3[C@H]12	NIH3T3 tox inconclusive, HEK cytotox inconclusive (no result: Luciferase inh, NPR1 antag)
CCC(CC)c1cc([C@H]2CN3CC[C@H]2C[C@@H]3CNC2CCN(C)CC2)nc(-c2ccncc2)n1	NIH3T3 tox 18µM, HEK cytotox 14µM
O=C(c1ccccc1)N1CCC(C(=O)O)(c2ccccc2)CC1	none (no result: Luciferase inh, NPR1 antag)
C/C=C/CN1CC2ON=C(C(=O)O)C2C1 (centres undefined)	none (no result: Luciferase inh, NPR1 antag)
